PubChem BioAssay (NCI)
This is part of a sample that, as a whole, favours compounds with a hit. Of some 83,000 tested, about 20% had one in any assay.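 How to read the values: 0–100, growth inhibition (40 = 60% inhibited); 0, no net growth; -100 to 0, cell death (-40 = 40% of starting cells died; -100 = all dead).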 Activity calls are given as the source filed them. How the source made its calls: active means growth percent below 10; inactive means the rest.

How the values were obtained:
Assay in all cases: NCI-60 one-dose screen, 48 h (100 = growth as untreated, 0 = no growth, -100 = all killed)
HCT-15 colon = conditions: 10 µM unless noted
HT29 colon = conditions: 10 µM unless noted
SNB-75 CNS = conditions: 10 µM unless noted
SNB-19 CNS = conditions: 10 µM unless noted
U251 CNS = conditions: 10 µM unless noted
PC-3 prostate = conditions: 10 µM unless noted
SK-MEL-5 melanoma = conditions: 10 µM unless noted
LOX IMVI melanoma = conditions: 10 µM unless noted
SK-MEL-28 melanoma = conditions: 10 µM unless noted
SK-MEL-2 melanoma = conditions: 10 µM
EKVX NSCLC = conditions: 10 µM unless noted
SN12C renal = conditions: 10 µM unless noted
UO-31 renal = conditions: 10 µM unless noted
TK-10 renal = conditions: 10 µM unless noted
ACHN renal = conditions: 10 µM unless noted
A498 renal = conditions: 10 µM unless noted
CCRF-CEM leukemia = conditions: 10 µM unless noted
MOLT-4 leukemia = conditions: 10 µM unless noted
UACC-62 melanoma = conditions: 10 µM unless noted
CAKI-1 renal = conditions: 10 µM unless noted

Measured: growth

CCOC(=O)C1=C(C)NC(=O)NC1c1cc(=O)oc2ccc(C)cc12 (stereo not given)
inactive: HCT-15 colon 104% | HT29 colon 95.2% | SNB-75 CNS 97% | SNB-19 CNS 106% | U251 CNS 102% | PC-3 prostate 97.2% | SK-MEL-5 melanoma 98.2% | LOX IMVI melanoma 97.5% | SK-MEL-28 melanoma 107% | SK-MEL-2 melanoma 95.6% | EKVX NSCLC 95.2% | SN12C renal 101% | UO-31 renal 93.1% | TK-10 renal 97.1% | ACHN renal 114% | A498 renal 104% | CCRF-CEM leukemia 101% | MOLT-4 leukemia 99.1%

O=C(Nc1ccc(Nc2ncnc3sc4c(c23)CCOC4)cc1)Nc1ccc(Cl)c(C(F)(F)F)c1
inactive: HCT-15 colon 98.9% | HT29 colon 81.1% | SNB-75 CNS 69.1% | SNB-19 CNS 110% | U251 CNS 99.9% | PC-3 prostate 60.8% | SK-MEL-5 melanoma 98.1% | UACC-62 melanoma 93.4% | LOX IMVI melanoma 99.9% | SK-MEL-28 melanoma 95.1% | EKVX NSCLC 105% | TK-10 renal 109% | ACHN renal 86.6% | CAKI-1 renal 107% | A498 renal 89.5% | CCRF-CEM leukemia 86.7% | MOLT-4 leukemia 74.4%

CNC(=O)c1cc(Oc2cccc3nc(Nc4ccc(Oc5ccccc5)cc4)ccc23)ccn1
inactive: HCT-15 colon 54.7% | HT29 colon 62.5% | SNB-75 CNS 67.8% | SNB-19 CNS 92% | U251 CNS 65.6% | PC-3 prostate 35.4% | SK-MEL-5 melanoma 36.3% | LOX IMVI melanoma 83% | SK-MEL-28 melanoma 77.4% | EKVX NSCLC 62.2% | SN12C renal 81.3% | UO-31 renal 57.9% | TK-10 renal 78.5% | ACHN renal 81.1% | CAKI-1 renal 67.5% | A498 renal 73.8% | CCRF-CEM leukemia 69.5% | MOLT-4 leukemia 42.7%

CCOc1cccc(/C=N/NC(=O)c2ccccc2Nc2ccnc(C(F)(F)F)c2)c1O
active: SK-MEL-5 melanoma -67% | LOX IMVI melanoma 7.4% | UO-31 renal -15.1% | ACHN renal 5.76% | CAKI-1 renal 4.57% | A498 renal -10.8% | CCRF-CEM leukemia -37.3% | MOLT-4 leukemia -10.9%
inactive: HCT-15 colon 34.2% | HT29 colon 47.9% | SNB-75 CNS 14.1% | SNB-19 CNS 21.1% | U251 CNS 15.2% | PC-3 prostate 54.2% | SK-MEL-28 melanoma 21.1% | EKVX NSCLC 10.6% | SN12C renal 27.2% | TK-10 renal 23.5%

Cc1ccc(NC(=O)Nc2ccc(Nc3ncnc4sc5c(c34)CCOC5)cc2)cc1Cl
inactive: HCT-15 colon 106% | HT29 colon 81.2% | SNB-75 CNS 69.8% | SNB-19 CNS 103% | U251 CNS 87.7% | PC-3 prostate 81.2% | SK-MEL-5 melanoma 95% | UACC-62 melanoma 95.4% | LOX IMVI melanoma 97.3% | SK-MEL-28 melanoma 111% | EKVX NSCLC 110% | TK-10 renal 103% | ACHN renal 94.6% | CAKI-1 renal 91.7% | A498 renal 90.4% | CCRF-CEM leukemia 90.3% | MOLT-4 leukemia 88.9%

Cc1cc(O)c2c(c1)C1OC(=O)CCCCCN1C1=C2C(=O)c2cccc(OC3CC(O)C(O)C(C)O3)c2C1=O (stereo not given)
inactive: HCT-15 colon 46.1% | HT29 colon 93.7% | SNB-75 CNS 117% | SNB-19 CNS 97.1% | U251 CNS 63.1% | PC-3 prostate 87.2% | SK-MEL-5 melanoma 86.9% | LOX IMVI melanoma 34.3% | SK-MEL-28 melanoma 75.8% | SK-MEL-2 melanoma 46.4% | EKVX NSCLC 97% | SN12C renal 66.3% | UO-31 renal 99.9% | TK-10 renal 142% | CAKI-1 renal 96.9% | CCRF-CEM leukemia 57.8% | MOLT-4 leukemia 63.3%

CC(C)(O)CC(=O)NCCn1ccc2ncnc(Nc3ccc(Oc4cccc(C(F)(F)F)c4)c(Cl)c3)c21
inactive: HCT-15 colon 12.2% | SNB-75 CNS 29.3% | SNB-19 CNS 18.7% | SN12C renal 12.4% | CAKI-1 renal 19.2%
active: HT29 colon -24.2% | U251 CNS 9.09% | PC-3 prostate 1.54% | SK-MEL-5 melanoma -19.9% | LOX IMVI melanoma 6.23% | SK-MEL-28 melanoma -0.504% | EKVX NSCLC 8.11% | UO-31 renal -6.15% | TK-10 renal -30.3% | ACHN renal 8.71% | A498 renal -28.7% | MOLT-4 leukemia 7.32%

COC(=O)c1ccc2c(C(=Nc3ccc(N(C)C(=O)CN4CCN(C)CC4)cc3)c3ccccc3)c(O)[nH]c2c1
inactive: HCT-15 colon 65.9% | SNB-75 CNS 18% | SNB-19 CNS 67.9% | U251 CNS 45.4% | PC-3 prostate 67.9% | SK-MEL-5 melanoma 68% | LOX IMVI melanoma 33.6% | SK-MEL-28 melanoma 74.5% | EKVX NSCLC 94% | SN12C renal 44.8% | TK-10 renal 46.5% | ACHN renal 48.8% | CAKI-1 renal 51.8% | A498 renal 21.7% | CCRF-CEM leukemia 40.4% | MOLT-4 leukemia 50.5%
active: HT29 colon 8.01% | UO-31 renal 9.57%

COc1ccc2c(OCc3nnc4ccc(-c5ccccc5)nn34)ccnc2c1
active: LOX IMVI melanoma 2.5% [2.5 µM]
inactive: HCT-15 colon 96.9% [2.5 µM] | HT29 colon 94.1% [2.5 µM] | SNB-75 CNS 93.5% [2.5 µM] | SNB-19 CNS 106% [2.5 µM] | U251 CNS 110% [2.5 µM] | PC-3 prostate 96.9% [2.5 µM] | SK-MEL-5 melanoma 91.9% [2.5 µM] | SK-MEL-28 melanoma 111% [2.5 µM] | EKVX NSCLC 104% [2.5 µM] | SN12C renal 104% [2.5 µM] | UO-31 renal 74.6% [2.5 µM] | TK-10 renal 93.7% [2.5 µM] | ACHN renal 97.2% [2.5 µM] | CAKI-1 renal 74.6% [2.5 µM] | A498 renal 89.1% [2.5 µM] | CCRF-CEM leukemia 102% [2.5 µM] | MOLT-4 leukemia 72.7% [2.5 µM]

CN1CC[C@H](c2c(O)cc(O)c3c(=O)cc(-c4ccccc4Cl)oc23)[C@H](O)C1
active: HCT-15 colon 4.15% | HT29 colon -19.8% | SNB-75 CNS -59.7% | U251 CNS 5.78% | PC-3 prostate -4.62% | SK-MEL-5 melanoma -19% | LOX IMVI melanoma 4.81% | SK-MEL-28 melanoma -29.4% | EKVX NSCLC 0.266% | UO-31 renal -14.1% | TK-10 renal -0.739% | ACHN renal 4.43% | A498 renal -54.2% | MOLT-4 leukemia 1.35%
inactive: SNB-19 CNS 10.1% | SN12C renal 10.4% | CAKI-1 renal 10.1% | CCRF-CEM leukemia 10.2%

FC(F)c1nc2ccccc2n1-c1nc(N2CCOCC2)nc(N2CCOCC2)n1
inactive: SNB-19 CNS 10.5%
active: HCT-15 colon 9.28% | HT29 colon 2.81% | SNB-75 CNS -48% | U251 CNS 4.05% | PC-3 prostate 7.59% | SK-MEL-5 melanoma -41.8% | LOX IMVI melanoma -17.9% | SK-MEL-28 melanoma -31% | EKVX NSCLC 2.75% | SN12C renal 8.54% | UO-31 renal -26.2% | TK-10 renal -27.9% | ACHN renal -8.61% | CAKI-1 renal -11% | A498 renal -82.4% | CCRF-CEM leukemia 8.99% | MOLT-4 leukemia 1.48%

CC(=O)C1=C(C)NC(SCc2nnc(-c3ccc(C)cc3)o2)=NC1c1ccc(F)cc1 (stereo not given)
inactive: HCT-15 colon 101% | HT29 colon 110% | SNB-75 CNS 98.5% | SNB-19 CNS 94.1% | U251 CNS 95.2% | PC-3 prostate 85.3% | SK-MEL-5 melanoma 99% | LOX IMVI melanoma 93.2% | EKVX NSCLC 107% | SN12C renal 93.1% | UO-31 renal 83.6% | TK-10 renal 85.6% | ACHN renal 92% | CAKI-1 renal 88% | A498 renal 109% | CCRF-CEM leukemia 88.1% | MOLT-4 leukemia 94.1%
active: SK-MEL-28 melanoma -78.4%

COc1cc(F)c(F)c(Nc2ccc(I)cc2F)c1NS(=O)(=O)C1(C[C@H](O)CO)CC1
active: HT29 colon 5.42% | SK-MEL-28 melanoma 3.06% | A498 renal -48%
inactive: HCT-15 colon 26.9% | SNB-75 CNS 41% | SNB-19 CNS 43% | U251 CNS 35.6% | PC-3 prostate 48.9% | SK-MEL-5 melanoma 19.1% | LOX IMVI melanoma 11.9% | EKVX NSCLC 29.2% | SN12C renal 51% | UO-31 renal 16.2% | TK-10 renal 27.7% | ACHN renal 37.9% | CAKI-1 renal 30.5% | CCRF-CEM leukemia 67% | MOLT-4 leukemia 43.2%

CCCCn1c(C)nc2cc(Nc3nc(N4CCCCC4)nc4nc[nH]c34)ccc21
active: SK-MEL-5 melanoma -31.7% | MOLT-4 leukemia 9.09%
inactive: HCT-15 colon 52.9% | HT29 colon 59.8% | SNB-75 CNS 11.4% | SNB-19 CNS 73.3% | U251 CNS 58.5% | PC-3 prostate 25.7% | LOX IMVI melanoma 33.7% | SK-MEL-28 melanoma 76% | EKVX NSCLC 52.5% | SN12C renal 49.6% | UO-31 renal 28.1% | TK-10 renal 57.2% | ACHN renal 36.8% | CAKI-1 renal 31.1% | A498 renal 34.3% | CCRF-CEM leukemia 46.6%

NS(=O)(=O)c1ccc(CCN2C(=O)/C(=C\c3ccc(Cl)cc3)C=C2c2ccc3ccccc3c2)cc1
inactive: HCT-15 colon 94.9% | HT29 colon 87.9% | SNB-75 CNS 78.1% | SNB-19 CNS 92.5% | U251 CNS 85.5% | PC-3 prostate 75.8% | SK-MEL-5 melanoma 94.8% | LOX IMVI melanoma 96.1% | SK-MEL-28 melanoma 103% | SK-MEL-2 melanoma 106% | EKVX NSCLC 89.4% | SN12C renal 94% | TK-10 renal 95.5% | ACHN renal 90% | CAKI-1 renal 82.4% | CCRF-CEM leukemia 106% | MOLT-4 leukemia 86.3%

Cn1cnc(-c2cc3nccc(Oc4ccc(NC(=S)NC(=O)Cc5ccccc5)cc4F)c3s2)c1
inactive: HCT-15 colon 85.3% | HT29 colon 62.6% | SNB-75 CNS 78.6% | SNB-19 CNS 96.6% | U251 CNS 79.7% | PC-3 prostate 81.3% | SK-MEL-5 melanoma 76.7% | LOX IMVI melanoma 94.5% | SK-MEL-28 melanoma 98.3% | EKVX NSCLC 109% | SN12C renal 54.1% | UO-31 renal 72.2% | TK-10 renal 85.1% | ACHN renal 80.4% | CAKI-1 renal 80.8% | CCRF-CEM leukemia 58.6% | MOLT-4 leukemia 69.4%

COc1ccc2c(CCCC(c3ccccc3)c3ccccc3)c3[n+](cc2c1OC)CCc1cc2c(cc1-3)OCO2
inactive: HCT-15 colon 13.2% | EKVX NSCLC 14.9% | ACHN renal 11.6% | CAKI-1 renal 57.7%
active: HT29 colon -2.94% | SNB-75 CNS -19.1% | SNB-19 CNS -16.4% | U251 CNS -76.2% | PC-3 prostate -68.8% | SK-MEL-5 melanoma -100% | LOX IMVI melanoma -100% | SK-MEL-28 melanoma -78.7% | SK-MEL-2 melanoma -52.4% | SN12C renal -65.6% | UO-31 renal 5.46% | TK-10 renal -30.7% | CCRF-CEM leukemia 5.53% | MOLT-4 leukemia -20.5%
